# Assay results taken from the supplement of paper PMC10849652.
# The full data set covers some 7,900 targets. This sample favours those with a hit. About 0.6% of all pairs of compound and target were hits. Unmarked numbers belong to inactive results.
# Tests used:
# Experiment in all cases: log2 fold change, soluble protein after heating vs DMSO (PISA); higher = thermal stabilisation; K562 cells, 10 uM, 30 min; active = over 0.2 and 3.5 SD of the protein, either way, in both replicates (recomputed)
# [1] = compound: CC1=C(C=C(C=C1)NC(=O)C2=CC(=CC=C2)C(C)(C)C#N)NC3=CC4=C(C=C3)N=CN(C4=O)C
# How it was run: (§1)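 Soluble protein was defined as the supernatant after 21,000xg for 90 min. It came from K562 cells at 2×10^6 cells/mL given 10 μM compound for 30 min, heated in aliquots for 3 min across 48°C-58°C, pooled, and extracted in PBS with 0.5% NP-40 at 4°C, and was quantified by TMTpro 16plex LC-MS/MS with equalised channel sums. Thermal stability against control samples, from duplicates, is reported as log2 fold change.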
# [2] = compound: CC1=C(C=C(C=C1)NC(=O)C2=CC(=CC=C2)N(C)C)NC(=O)C3=CC=C(C=C3)O
# How it was run: as §1
# [3] = compound: CC1=CC=C(C=C1)SC2=C3C=C(SC3=CN=C2)C(=O)N
# How it was run: as §1
# [4] = compound: CC1=NC(=CC=C1)C2=C(N=C(N2)C(C)(C)C)C3=CC4=NC=CN=C4C=C3
# How it was run: as §1
# Nexturastat A = compound: CCCCN(Cc1ccc(C(=O)NO)cc1)C(=O)Nc1ccccc1 [Nexturastat A]
# How it was run: as §1
# vemurafenib = compound: CCCS(=O)(=O)Nc1ccc(F)c(C(=O)c2c[nH]c3ncc(-c4ccc(Cl)cc4)cc23)c1F [vemurafenib]
# How it was run: as §1
# [5] = compound: CCCS(=O)(=O)Nc1ccc(F)c(C(=O)c2c[nH]c3ncc(Cl)cc23)c1F
# How it was run: as §1
# [6] = compound: CCCc1cc(C)[nH]c(=O)c1CNC(=O)c1cc(-c2ccnc(N3CCN(C)CC3)c2)cc2c1cnn2C(C)C
# How it was run: as §1
# givinostat = compound: CCN(CC)Cc1ccc2cc(COC(=O)Nc3ccc(C(=O)NO)cc3)ccc2c1 [givinostat]
# How it was run: as §1
# barasertib = compound: CCN(CCCOc1ccc2c(Nc3cc(CC(=O)Nc4cccc(F)c4)[nH]n3)ncnc2c1)CCOP(=O)(O)O [barasertib]
# How it was run: as §1
# [7] = compound: CC[C@@H]1C(=O)N(C)c2cnc(Nc3ccc(C(=O)NC4CCN(C)CC4)cc3OC)nc2N1C1CCCC1
# How it was run: as §1
# volasertib = compound: CC[C@@H]1C(=O)N(C)c2cnc(Nc3ccc(C(=O)N[C@H]4CC[C@H](N5CCN(CC6CC6)CC5)CC4)cc3OC)nc2N1C(C)C [volasertib]
# How it was run: as §1
# [8] = compound: CC[C@H](C)N1C=C(C2=C(C=C(C=C21)C3=CN=C(C=C3)N4CCNCC4)C(=O)NCC5=C(C=C(NC5=O)C)C)C
# How it was run: as §1
# epoxomicin = compound: CC[C@H](C)[C@@H](C(=O)N[C@@H]([C@@H](C)O)C(=O)N[C@@H](CC(C)C)C(=O)[C@]1(CO1)C)NC(=O)[C@H]([C@@H](C)CC)N(C)C(=O)C [epoxomicin]
# How it was run: as §1
# [9] = compound: CCn1c(C(=O)N(C2CC2)C2CC2)cc2c3c(ncn3C)c(Nc3cc(C)n(C)n3)nc21
# How it was run: as §1
# [10] = compound: CCn1cc(-c2ccnc3[nH]c(-c4cccc(CN(C)C)c4)cc23)c(-c2ccc(NC(=O)N(C)C)cc2)n1
# How it was run: as §1
# [11] = compound: CN(C)CC(=O)Nc1ccc2[nH]c(=O)c3ccccc3c2c1
# How it was run: as §1
# rosiglitazone = compound: CN(CCOC1=CC=C(C=C1)C[C@H]2C(=O)NC(=O)S2)C3=CC=CC=N3 (racemic) [rosiglitazone]
# How it was run: as §1
# [12] = compound: CN1C2=C(C3=C1C(=O)N(N=C3)CC4=CC(=CC=C4)N)SC(=C2)S(=O)C
# How it was run: as §1
# [13] = compound: CN1CCC(CNc2ccc3ncc(-c4cccc(OC(F)(F)F)c4)n3n2)CC1
# How it was run: as §1
# Sequence of UniProt Q96D46 (Q96D46 whole entry, looked up): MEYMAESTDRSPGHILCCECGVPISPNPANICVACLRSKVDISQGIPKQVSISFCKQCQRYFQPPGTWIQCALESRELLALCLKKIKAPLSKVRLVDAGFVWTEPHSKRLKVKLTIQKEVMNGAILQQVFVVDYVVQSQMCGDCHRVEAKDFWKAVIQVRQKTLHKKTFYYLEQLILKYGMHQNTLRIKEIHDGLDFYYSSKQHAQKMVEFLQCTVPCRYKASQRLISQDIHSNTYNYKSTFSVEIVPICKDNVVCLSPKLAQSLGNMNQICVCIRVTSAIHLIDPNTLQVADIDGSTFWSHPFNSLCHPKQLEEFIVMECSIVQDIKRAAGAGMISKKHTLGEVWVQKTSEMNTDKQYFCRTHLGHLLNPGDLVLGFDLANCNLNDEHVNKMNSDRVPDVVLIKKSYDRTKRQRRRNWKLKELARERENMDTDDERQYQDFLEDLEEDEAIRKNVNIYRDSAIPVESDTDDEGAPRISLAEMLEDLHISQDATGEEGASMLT
# Sequence of UniProt P55786 (P55786 whole entry, looked up): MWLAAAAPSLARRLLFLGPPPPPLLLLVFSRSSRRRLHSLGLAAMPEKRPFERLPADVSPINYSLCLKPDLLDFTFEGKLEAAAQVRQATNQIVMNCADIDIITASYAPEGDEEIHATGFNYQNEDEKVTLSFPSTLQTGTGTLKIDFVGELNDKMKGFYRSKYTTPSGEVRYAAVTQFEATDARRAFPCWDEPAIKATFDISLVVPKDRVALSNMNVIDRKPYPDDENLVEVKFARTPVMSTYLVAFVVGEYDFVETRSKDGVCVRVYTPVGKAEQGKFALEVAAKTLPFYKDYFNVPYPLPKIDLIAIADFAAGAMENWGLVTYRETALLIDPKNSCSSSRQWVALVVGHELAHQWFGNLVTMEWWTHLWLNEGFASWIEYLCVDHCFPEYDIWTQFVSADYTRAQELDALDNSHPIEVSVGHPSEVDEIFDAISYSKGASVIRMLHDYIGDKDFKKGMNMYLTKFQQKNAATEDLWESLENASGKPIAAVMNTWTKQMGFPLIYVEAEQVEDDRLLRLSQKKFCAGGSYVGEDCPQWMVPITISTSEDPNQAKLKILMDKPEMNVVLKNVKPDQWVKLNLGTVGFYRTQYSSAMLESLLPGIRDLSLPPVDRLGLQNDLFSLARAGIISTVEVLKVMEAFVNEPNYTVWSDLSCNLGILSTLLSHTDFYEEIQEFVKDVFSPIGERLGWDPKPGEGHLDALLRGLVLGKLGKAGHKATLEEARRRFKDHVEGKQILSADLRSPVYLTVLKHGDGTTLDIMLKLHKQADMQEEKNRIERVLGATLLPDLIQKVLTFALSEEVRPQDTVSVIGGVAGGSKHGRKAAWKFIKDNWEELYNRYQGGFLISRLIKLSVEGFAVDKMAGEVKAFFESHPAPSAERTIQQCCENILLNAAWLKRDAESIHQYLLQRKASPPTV
# Sequence of UniProt Q6VY07 (Q6VY07 whole entry, looked up): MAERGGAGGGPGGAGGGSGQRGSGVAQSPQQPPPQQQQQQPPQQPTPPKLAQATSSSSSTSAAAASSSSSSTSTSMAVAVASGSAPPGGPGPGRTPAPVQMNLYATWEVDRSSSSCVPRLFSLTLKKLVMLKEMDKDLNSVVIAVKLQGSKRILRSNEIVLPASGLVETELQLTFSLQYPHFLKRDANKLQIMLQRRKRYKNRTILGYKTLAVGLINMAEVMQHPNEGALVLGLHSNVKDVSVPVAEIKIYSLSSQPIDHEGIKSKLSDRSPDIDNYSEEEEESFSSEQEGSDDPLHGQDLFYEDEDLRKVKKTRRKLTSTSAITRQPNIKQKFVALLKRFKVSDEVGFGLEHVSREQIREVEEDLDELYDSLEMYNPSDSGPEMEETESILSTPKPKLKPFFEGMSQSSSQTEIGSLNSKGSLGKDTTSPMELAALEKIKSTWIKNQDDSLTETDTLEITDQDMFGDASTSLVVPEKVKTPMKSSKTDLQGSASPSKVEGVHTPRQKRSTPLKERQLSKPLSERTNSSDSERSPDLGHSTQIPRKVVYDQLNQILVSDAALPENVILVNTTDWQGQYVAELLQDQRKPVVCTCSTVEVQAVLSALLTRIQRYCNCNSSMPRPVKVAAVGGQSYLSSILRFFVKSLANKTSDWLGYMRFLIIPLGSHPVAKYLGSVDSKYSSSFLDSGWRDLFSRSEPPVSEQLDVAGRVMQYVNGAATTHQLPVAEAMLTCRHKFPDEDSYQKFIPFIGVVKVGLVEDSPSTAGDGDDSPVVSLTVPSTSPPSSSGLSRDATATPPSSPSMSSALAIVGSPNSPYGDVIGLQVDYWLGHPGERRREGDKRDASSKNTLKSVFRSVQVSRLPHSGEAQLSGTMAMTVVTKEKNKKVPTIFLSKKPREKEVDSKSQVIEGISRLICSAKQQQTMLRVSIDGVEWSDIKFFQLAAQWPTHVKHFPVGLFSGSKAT
# Sequence of UniProt Q8N6M0 (Q8N6M0 whole entry, looked up): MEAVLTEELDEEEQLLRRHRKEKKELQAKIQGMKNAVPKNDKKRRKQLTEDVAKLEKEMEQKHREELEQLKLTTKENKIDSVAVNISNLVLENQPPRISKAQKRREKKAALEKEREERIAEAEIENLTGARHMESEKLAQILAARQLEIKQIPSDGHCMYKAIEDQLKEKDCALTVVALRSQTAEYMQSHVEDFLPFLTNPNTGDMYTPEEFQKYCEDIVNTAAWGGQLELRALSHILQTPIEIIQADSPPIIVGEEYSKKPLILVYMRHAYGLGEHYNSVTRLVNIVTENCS
# Sequence of UniProt Q9Y2X3 (Q9Y2X3 whole entry, looked up): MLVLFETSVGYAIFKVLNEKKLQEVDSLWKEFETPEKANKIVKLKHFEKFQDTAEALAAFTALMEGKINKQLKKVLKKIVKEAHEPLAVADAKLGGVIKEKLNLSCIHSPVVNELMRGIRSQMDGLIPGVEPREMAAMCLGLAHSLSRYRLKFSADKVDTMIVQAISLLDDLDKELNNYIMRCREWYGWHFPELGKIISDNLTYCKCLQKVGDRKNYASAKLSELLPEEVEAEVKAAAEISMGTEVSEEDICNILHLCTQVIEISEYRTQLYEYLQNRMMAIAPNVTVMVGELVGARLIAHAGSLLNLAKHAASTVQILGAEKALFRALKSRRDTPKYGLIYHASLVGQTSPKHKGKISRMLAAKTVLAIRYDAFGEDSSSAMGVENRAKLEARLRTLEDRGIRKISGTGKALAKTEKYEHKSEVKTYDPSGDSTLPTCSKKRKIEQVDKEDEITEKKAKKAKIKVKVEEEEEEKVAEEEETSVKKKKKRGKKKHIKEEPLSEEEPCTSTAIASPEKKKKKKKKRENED
Target,log2 fold change [1],log2 fold change [2],log2 fold change [3],log2 fold change [4],log2 fold change (Nexturastat A),log2 fold change (vemurafenib),log2 fold change [5],log2 fold change [6],log2 fold change (givinostat),log2 fold change (barasertib),log2 fold change [7],log2 fold change (volasertib),log2 fold change [8],log2 fold change (epoxomicin),log2 fold change [9],log2 fold change [10],log2 fold change [11],log2 fold change (rosiglitazone),log2 fold change [12],log2 fold change [13]
OTUD6B (UniProt Q8N6M0),0.045,-0.002,0.124,0.007,0.044,0.035,0.14,0.084,-0.02,0.096,-0.163,-0.435 (active),0.036,0.094,-0.032,-0.055,0.066,0.09,-0.019,-0.137
MRPL50 (UniProt Q8N5N7),-0.09,-0.04,0.175,-0.031,0.208,0.034,0.244,-0.058,0.05,-0.057,0.026,-0.029,-0.063,0.094,-0.005,-0.044,0.037,-0.015,-0.043,0.308
MRPS5 (UniProt P82675),0.08,-0.086,-0.005,0.004,0.159,-0.048,0.062,0.016,0.013,0.023,0.005,-0.066,0.181,0.077,-0.048,-0.05,-0.037,-0.005,0.032,0.102
MRPS22 (UniProt P82650),0.041,-0.029,0.022,-0.018,0.092,-0.024,0.037,0.049,0.032,-0.055,0.007,-0.05,0.125,0.004,-0.03,-0.068,0.004,-0.006,0.084,0.103
MRPL34 (UniProt Q9BQ48),-0.022,-0.01,0.019,-0.052,0.259,-0.062,0.051,0.066,-0.021,0.022,0.061,0.029,-0.007,-0.042,-0.042,0.109,-0.065,-0.028,0.232,0.048
MRPS27 isoform 2 (UniProt Q92552),0.037,-0.022,0.006,0.039,0.151,0.064,0.035,0.051,0.055,-0.016,-0.02,-0.041,0.132,0.052,-0.033,-0.046,0.019,0.05,0.047,-0.001
NOP58 (UniProt Q9Y2X3),-0.055,-0.012,-0.058,-0.073,0.161,0.046,0.041,0.081,0.072,-0.075,0.095,-0.066,0.057,-0.263,0.005,0.192,0.052,-0.052,0.234,0.2
NPEPPS (UniProt P55786),0.079,-0.012,-0.004,0.018,-0.017,-0.022,0.003,0.009,-0.02,0.008,-0.005,-0.023,0.079,-0.022,0.082,-0.102,0.007,0.046,-0.098,-0.141
NMD3 (UniProt Q96D46),0.03,-0.061,-0.009,0.067,-0.079,0.077,0.03,-0.004,-0.024,0.015,0.103,0.151,-0.009,0.042,-0.029,-0.163,0.04,0.064,-0.138,0.114
NDUFB10 (UniProt O96000),-0.093,-0.008,0.001,0.05,-0.002,-0.019,0,-0.126,-0.023,0.02,-0.008,0.056,-0.007,0.001,0,0.03,-0.005,0.013,-0.043,-0.237 (active)
MRPS24 (UniProt Q96EL2),-0.01,-0.037,0.047,-0.003,0.095,-0.065,0.057,-0.016,-0.035,-0.024,-0.004,0.121,0.126,-0.067,-0.031,-0.095,0,-0.026,-0.004,0.07
"NA, A0A0B4J2A0",0.016,-0.028,0.002,-0.006,-0.043,0.017,0.072,-0.091,0.029,0.012,-0.163,-0.036,0.008,0.11,-0.04,-0.055,-0.004,0.049,-0.078,-0.101
PACS1 (UniProt Q6VY07),-0.001,-0.031,-0.021,0.087,0.023,0.021,0.023,0.092,0.004,0.039,0,-0.03,0.208,-0.045,-0.025,-0.006,0.006,0.039,0.029,0.014
